Out of some 5,500 compounds screened, about 2,000 (36%) were called active. Another 18% or so got no clear call; they are omitted. Rule as the data show it: active = normalized growth mostly below about 0.91 (no sharp cut-off); inconclusive = no clear call, values can overlap the other calls; inactive = mostly above about 0.92. The list shows a part of the results.
Assay: chemical genetic growth profiling, strain panel (AID 1159580);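 also: tested at 20 µM; growth read once vehicle control cultures reached saturation at 30 °C; 1 = growth at the plate median or of vehicle wells; lower values mean less growth of the strain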
Details: S. cerevisiae deletion strains, growth OD
[1] = locus YAL040C, strain CLN3, active compounds read low
[2] = locus YCL061C, strain MRC1 (second series), active compounds read low
[3] = locus YDR150W, strain NUM1, active compounds read low
[4] = locus YDR363W, strain ESC2, active compounds read low
[5] = locus YER002W, strain NOP16, active compounds read low
[6] = locus YGR229C, strain SMI1, active compounds read low
[7] = locus YNL128W, strain TEP1, active compounds read low
[8] = locus YNL175C, strain NOP13, active compounds read low
[9] = locus YNL197C, strain WHI3, active compounds read low
[10] = locus YOR083W, strain WHI5 (second series), active compounds read low

Measured: normalized growth

CN1[C@@H](CC(=O)c2ccccc2)CCC[C@H]1C[C@H](O)c1ccccc1
inactive: [1] 1.01 | [2] 1.01 | [3] 1.01 | [4] 0.984 | [5] 1 | [6] 0.99 | locus YJR075W, strain HOC1, active compounds read low 1.01 | locus YMR263W, strain SAP30, active compounds read low 1.01 | [7] 1 | [8] 1.02 | [9] 1.01 | locus YNL224C, strain SQS1, active compounds read low 1 | [10] 1.02 | locus YPL241C, strain CIN2, active compounds read low 1.01

CC(C)(C)c1ccc(C(O)CCCN2CCC(C(O)(c3ccccc3)c3ccccc3)CC2)cc1 (stereo unspecified)
inactive: locus YAL013W, strain DEP1, active compounds read low 0.984 | [1] 0.991 | [2] 1 | [3] 1.01 | [4] 1 | [6] 0.936 | locus YHR030C, strain SLT2, active compounds read low 0.952 | locus YHR079C, strain IRE1, active compounds read low 0.941 | locus YJL095W, strain BCK1, active compounds read low 0.973 | locus YJR066W, strain TOR1, active compounds read low 0.972 | locus YLR113W, strain HOG1, active compounds read low 0.978 | locus YMR307W, strain GAS1, active compounds read low 1.01 | [7] 1.09 | locus YNL153C, strain GIM3, active compounds read low 1.01 | locus YNL183C, strain NPR1, active compounds read low 0.936 | [10] 1.05 | locus YOR231W, strain MKK1, active compounds read low 0.966 | locus YPL055C, strain LGE1, active compounds read low 0.978 | locus YPL256C, strain CLN2, active compounds read low 0.955
active: [5] 1.22 [resistant] | [8] 1.25 [resistant] | [9] 1.15 [resistant]

Reference: PubChem BioAssay AID1159580 (chemical genetic matrix, 2015)
